Assay outcomes: PubChem, National Center for Advancing Translational Sciences (NCATS)
An excerpt weighted towards active compounds, which were near 10% of everything screened.
NPR1 antag – antagonists of human natriuretic peptide receptor Npr1; AID 1347048; P16066; HEK293 hNpr1 GloSensor cGMP, ANP-stimulated luminescence; Potency, µM (doses to about 46.3 µM), for inactives: at the top dose activity change, negative = inhibition, hits mostly inhibitors; 76,000 tested, 1.6% active; calls by dose curve; note: nearly all actives have a fitted effect of over 60% in size
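Compound pre-incubated 30 min at room temperature on GloSensor-loaded HEK293 cells stably carrying hNpr1 and the pGS-40F cGMP biosensor. Stimulation uses hNppA at 0.1 nM final; luminescence is taken at baseline and 20 min post-agonist.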
Luciferase inh – inhibitors of firefly (Photinus pyralis) luciferase. purified P. pyralis luciferase, luminescence, biochemical. Potency, µM (top dose mostly 115 µM), hits mostly inhibitors. 76,000 tested, 2.5% active; note: nearly all actives have a fitted effect of over 65% in size
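Luminescence read by CCD imager after adding enzyme (10nM final) to wells holding compound, titrated in qHTS. Substrates 10uM each D-luciferin and ATP; buffer 50mM Tris acetate pH 7.5, 10mM Mg acetate, Tween-20, BSA.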
3T3 cytotox – cytotoxic compounds in NIH 3T3 cells. NIH 3T3 viability, CellTiter-Glo ATP luminescence, 48-72 h. Potency, µM (series often up to 96.7 µM), inactives show at the highest dose activity change, negative = cytotoxicity, hits mostly inhibitors. 94,000 tested, 4.3% active. AID 1345082; note: nearly all actives have a fitted effect of over 55% in size
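Luminescent ATP readout (CellTiter-Glo, 10 min RT) after 48 or 72 hr compound exposure of NIH 3T3 cells seeded at 400 cells/well in 1536-well format; quantitative HTS.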
GPT2 inhibitor – GPT2 alanine aminotransferase inhibition; 100,000 tested, 0.25% active; Recombinant GPT2, coupled pyruvate oxidase/HRP Amplex Red fluorescence; Potency, µM (titrated, usually from 57.7 µM), inactives show top-dose activity change, negative = inhibition, hits mostly inhibitors; note: nearly all actives have a fitted effect of over 60% in size
Target sequence (Q8TD30 whole entry, looked up): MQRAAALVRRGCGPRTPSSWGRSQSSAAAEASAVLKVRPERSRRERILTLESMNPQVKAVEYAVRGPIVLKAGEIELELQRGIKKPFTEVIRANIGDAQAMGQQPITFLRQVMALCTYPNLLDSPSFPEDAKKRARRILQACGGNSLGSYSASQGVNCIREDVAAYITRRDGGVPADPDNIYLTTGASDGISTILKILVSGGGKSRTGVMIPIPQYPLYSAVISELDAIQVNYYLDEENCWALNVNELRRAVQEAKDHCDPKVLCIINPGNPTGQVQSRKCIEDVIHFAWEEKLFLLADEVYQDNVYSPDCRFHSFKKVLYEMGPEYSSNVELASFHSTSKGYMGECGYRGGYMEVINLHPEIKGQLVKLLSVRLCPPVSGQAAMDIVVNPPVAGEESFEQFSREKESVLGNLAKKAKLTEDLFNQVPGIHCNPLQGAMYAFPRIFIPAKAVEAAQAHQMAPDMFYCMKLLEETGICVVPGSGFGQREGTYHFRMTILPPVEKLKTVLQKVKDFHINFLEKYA
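Inhibition is scored from Amplex Red fluorescence generated when pyruvate oxidase and HRP act on pyruvate released by GPT2. Reactions contain 10ng/uL enzyme, 250uM a-KG and 2mM L-alanine and run 30 min at room temperature.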
HEK293 tox – HEK 293 cell cytotoxicity | HEK 293 viability, ATP luminescence (CellTiter-Glo), 48-72 h | Potency, µM (titrated, usually from 115 µM), for the others: at the highest dose activity change, negative = cytotoxicity, usual class: inhibitors | 94,000 tested, 6.6% active; note: nearly all actives have a fitted effect of over 60% in size
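HEK 293 cells seeded at 250 cells/well were exposed to compound for 48 or 72 hr at 37 degree Celsius. Viability taken as ATP content by CellTiter-Glo luminescence.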
* = called active by the depositor; [ ] = another dose, or the depositor's remark. Unless noted, calls come from the whole dose curve; as a rule, active = well fitted curve in the direction sought with a large enough effect; inconclusive = small, poorly fitted or top-dose-only effect, or another doubt; inactive = no such curve, though single readings can be large; an effect the other way counts as inactive or inconclusive. % is set by controls: 0 for no effect and ±100 for the full control effect; potency is the fitted concentration of half-maximal effect.

Screening Cn1cc(CN2CCN(C(=O)c3c[nH]c4ccccc34)CC2)ccc1=O returned NPR1 antag -2%, Luciferase inh 32µM*, 3T3 cytotox -16%, GPT2 inhibitor inactive and HEK293 tox -30%.
`Cc1cccc(N2CCN(C(=O)c3ccc4c(c3)C(O)CCCCCN4C)CC2)c1` (centres undefined) gave NPR1 antag -13%, Luciferase inh inactive, 3T3 cytotox inconclusive, GPT2 inhibitor inactive and HEK293 tox inconclusive.
CCC1=C(C(=O)OC)C(c2ccccc2F)N2C(CC(=O)NC3CC3)=CSC2=N1 (centres undefined) was read as NPR1 antag -25%, Luciferase inh inactive, 3T3 cytotox 0%, GPT2 inhibitor 2% and HEK293 tox -6%.
For COc1ccc(C(=O)N2CCC3(CC2)CCC(O)(CN(C)C)CC3)cn1 the results were 3T3 cytotox -11%, GPT2 inhibitor -11% and HEK293 tox -4%.
CCc1nc2c(c(-c3ccc(Cl)cc3)n1)CN(Cc1cccc(OC)c1)CC2 was read as NPR1 antag 7%, Luciferase inh inactive, 3T3 cytotox 13µM*, GPT2 inhibitor inactive and HEK293 tox inconclusive.
`CC1=C[C@@H](CNS(=O)(=O)c2ccccc2)[C@H](C(C)C)C[C@H]1CC(=O)NCc1ccc(C#N)cc1` gave NPR1 antag -7%, Luciferase inh inactive, 3T3 cytotox inconclusive, GPT2 inhibitor inconclusive and HEK293 tox inconclusive.
`CNC(=O)c1cc(-c2cccnc2)cc2c1OCCN2Cc1cccnc1` gave NPR1 antag 8%[70.6 µM], Luciferase inh inactive, 3T3 cytotox inconclusive, GPT2 inhibitor -5%[88.5 µM] and HEK293 tox 5%[172 µM].
COc1cccc(CN2C[C@H]3[C@H](C2)[S+](=O)([O-])C(C)(C)C(=O)N3CCOc2ccccc2)c1 was read as NPR1 antag -2%, Luciferase inh inactive, 3T3 cytotox -19%, GPT2 inhibitor -1% and HEK293 tox inconclusive.
Screening COc1ccccc1Nc1ccnc(N2CCCC(C(=O)NCc3cccc(F)c3)C2)n1 (centres undefined) returned 3T3 cytotox 13µM*, GPT2 inhibitor -1% and HEK293 tox 11µM*.
Cc1nn2c(c1-c1cccc3cn[nH]c13)N(C(=O)c1cccc(Cl)c1)CCC2 was read as NPR1 antag -1%[70.6 µM], Luciferase inh inactive, 3T3 cytotox inconclusive, GPT2 inhibitor inactive and HEK293 tox 50µM*.
For COc1ccc(CNc2ncnc3c2CN(C2CCCNCC2)C(=O)CN3C)cc1 (centres undefined) the results were 3T3 cytotox -3%, GPT2 inhibitor inactive and HEK293 tox -3%.
`Cc1noc(C)c1-c1cc2c(cc(C)n2C)c(N2CCN(Cc3ccccc3)CC2)n1` gave NPR1 antag 0%[70.6 µM], Luciferase inh inactive, 3T3 cytotox 45µM*, GPT2 inhibitor -1%[88.5 µM] and HEK293 tox inconclusive.
For Cc1cccc(-c2noc([C@@H]3Cc4nc[nH]c4CN3C(=O)c3ccc(-c4ccccc4)cc3)n2)c1 the results were NPR1 antag -26%, Luciferase inh inactive, 3T3 cytotox 20µM*, GPT2 inhibitor -12% and HEK293 tox 35µM*.
Cc1nn(-c2ccc(C(C)C)cc2)c(C)c1[C@@H]1C=C[C@@H](NC(=O)NC2CCCCC2)C1 was read as NPR1 antag inconclusive, Luciferase inh 7.9µM*, 3T3 cytotox inconclusive, GPT2 inhibitor 4%[88.5 µM] and HEK293 tox inconclusive.
`CN1CCOc2c(C(=O)NCCC(N)=O)cc(-c3ccccc3)cc21` gave NPR1 antag 1%[70.6 µM], Luciferase inh inactive, 3T3 cytotox inconclusive, GPT2 inhibitor inactive and HEK293 tox 0%[172 µM].
`O=C(Cc1ccccn1)N1CCCC2(CN[S+](=O)([O-])c3cccnc3N2)C1` (centres undefined) gave 3T3 cytotox inactive and HEK293 tox -7%.
`Cc1c(-c2ccccc2F)[nH]c2ccc(CNS(=O)(=O)C3CC3)cc12` gave NPR1 antag inconclusive, Luciferase inh inconclusive, 3T3 cytotox inconclusive, GPT2 inhibitor inconclusive and HEK293 tox 35µM*.
Screening Cc1cc(C)c(CNC(=O)c2cc(-c3ccccc3)cc3c2OCCN3C(C)C)c(=O)[nH]1 returned NPR1 antag -9%[70.6 µM], Luciferase inh inactive, 3T3 cytotox 22µM*, GPT2 inhibitor -18%[88.5 µM] and HEK293 tox 32µM*.
